Inconclusive results are not listed. Active and inactive are the calls of the source.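 Rule for the calls, unless noted: active = response below a set limit, under 55% cells CD8-positive and vesicle-bound, and CD8 cells' 90th-percentile brightness under 279; inactive = the rest.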

The results in this text go back to PubChem BioAssay.

Experiment [1] can be described thus: yeast TOR pathway RPL19A-GFP modulators, primary screen, cell-based, S. cerevisiae, multiplex flow cytometry (AID 1862; in the data active = percent of DMSO control GFP below about 86%;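 note: lower values mimic rapamycin by blocking the RPL19A rise seen in DMSO cells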). The settings on record: S. cerevisiae RPL19A-GFP strain, flow cytometry fluorescence, 3 h; at 10 µM; stronger effect = lower value. Background: Flow cytometry measures light scatter and fluorescence of single cells or particles in a stream.
The nature of experiment [2]: modulators of MEP2-GFP levels in yeast, primary screen, S. cerevisiae, multiplex flow cytometry (AID 1867;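 active = GFP response, as percent of the DMSO control, above the screen-wide mean plus 3 SD, about 139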;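 note: median GFP channel fluorescence of barcode-gated MEP2-GFP cells measured by flow cytometry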). The following applies: S. cerevisiae MEP2-GFP strain, 3 h, at 10 µM, stronger effect = higher value, 100% means same as DMSO wells.
Experiment [3] is described as follows: modulators of CIT2-GFP expression in yeast, primary screen, S. cerevisiae, GFP fusion, multiplex flow cytometry (AID 1870;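 active = percent response above a set limit, the screen-wide mean plus 3 SD, cut at about 130% in these data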;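 note: barcoded CIT2-GFP strain pooled with four other GFP strains with rapamycin as positive control; median GFP fluorescence per well over plate mean of DMSO wells so 100% = DMSO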). The settings on record: 3 h, at 10 µM, stronger effect = higher value.
Experiment [4] in a line: modulators of LAP4-GFP expression in yeast, primary screen, S. cerevisiae, multiplex flow cytometry (AID 1873;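 active = GFP signal, as percent of the solvent control, above the screen mean plus 3 SD, about 149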). The settings on record: 3 h, at 10 µM, stronger effect = higher value.
The nature of experiment [5]: modulators of AGP1-GFP expression in yeast TOR pathway, primary screen, cell-based, multiplex flow cytometry, S. cerevisiae (AID 1887;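 active = GFP signal above the screen-wide mean plus 3 SD, that is over about 124.5% of the solvent control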;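 note: AGP1-GFP fusion strain of S. cerevisiae within a five-strain barcoded multiplex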). The following applies: 3 h, at 10 µM, stronger effect = higher value.
A short description of experiment [6]: inhibitors of CD8+ T cell-vesicle binding, pilot screen, LFA-1/ICAM-1 modulator project, MLPCN validation set, flow cytometry (AID 2523).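 For vesicle binding response: mean PE anti-B7-1 fluorescence of CD8+ cells relative to row control; 100% = QL9-loaded vesicles with DMSO vehicle in the same plate row.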 The settings on record: 2C mouse CD8+ T cells, at 7 µM, stronger effect = lower value; double positive events: measured here: CD8+/vesicle+ event percentage.
For experiment [7], the target named is Integrin beta-1 (Homo sapiens) + Integrin alpha-4 (Homo sapiens) (UniProt P13612+P05556). In words: inhibition of HUTS-21 binding to VLA-4, pilot screen, VLA-4 allosteric modulator project, U937 cells, HUTS-21 mAb, flow cytometry, validation set (AID 2674;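 active = inhibition above 50%, about 3 SD of the validation set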;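 note: antibody binding induced by the VLA-4 ligand LDV present at three times its Kd; 0% = LDV ligand with antibody and no compound and 100% = antibody without LDV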). The following applies: HUTS-21 LIBS mAb binding, at 6.7 µM, stronger effect = higher value, binding induced by LDV ligand.

Experiment [8] in a line: superoxide lowering in aged yeast cells, pilot screen, validation compound set (AID 2706;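 active = superoxide response below 65% of plate, a cut near 3 SD across the whole screen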;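 note: yeast exposed to compound for one week at 30 degrees C before staining; 100% = mean of all compound wells on the same plate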). The following applies: S. cerevisiae aging, superoxide DHE fluorescence; at 10 µM; stronger effect = lower value.
For experiment [9], the target named is Beta-adrenergic receptor kinase 1 (Homo sapiens) (UniProt P25098). In words: GRK2 binders displacing RNA aptamer, biochemical, validation, human GRK2, bead flow cytometry (AID 488806;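 active = aptamer binding inhibition above 30%, about 3 SD of noise from non-fluorescent compounds; inactive = inhibition at or below 30%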). The settings on record: bead-bound GRK2, FAM-aptamer displacement, at 10 µM, stronger effect = higher value.
Experiment [10] concerns the target Beta-2 adrenergic receptor (Homo sapiens) (UniProt P07550). In words: beta2AR agonists driving receptor internalization, pilot screen, cell-based, FAP fluorogen, flow cytometry, validation set (AID 504459;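 active = percent response above 42, roughly 3 SD of non-fluorescent test compounds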;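 note: agonist-driven loss of surface beta2AR via internalization measured by FAP dye flow cytometry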). The following applies: Am2.2-beta2AR cells, FAP surface receptor flow cytometry; at 10 µM; stronger effect = higher value.
Experiment [11] deals with AP-2 complex subunit beta (Homo sapiens) (UniProt P63010). The experiment is described as follows: inhibitors of arrestin peptide binding to AP2, pilot screen, biochemical, validation set, GST-AP2 beads, flow cytometry (AID 504541;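 active = inhibition above 54%, about 3 SD of non-fluorescent compounds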;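 note: AP2 carries R879A mutation and is captured from E. coli lysate; bead-bound FITC arrestin peptide fluorescence measuring arrestin peptide binding to AP2; 0% = DMSO wells and 100% = excess unlabeled arrestin peptide control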). The settings on record: FITC arrestin peptide, at 10 µM, stronger effect = higher value, AP2 beta2 appendage fragment, R879A mutant.
The nature of experiment [12]: yeast V-ATPase proton transport modulators, S. cerevisiae, pHLuorin, HTS validation (AID 504600; in the data active = response above about 15%;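 note: plate controls were DMSO for no effect and reference compound for full effect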). The following applies: S. cerevisiae pHLuorin cytosolic pH, at 10 µM, stronger effect = higher value.
Experiment [13] relates to anti-desmoglein-3 scFv antibody binding to human DSG3. The experiment is described as follows: inhibitors of anti-DSG3 scFv binding to DSG3, pilot screen, biochemical, validation compound set, bead-based, flow cytometry (AID 588368;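 active = binding below the plate cutoff, the plate median minus 3 SD, with a reading above zero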;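 note: signal is the median channel fluorescence of bead-bound GFP antibody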). The following applies: Protein G beads, DSG3-Fc, scFv-GFP binding, at 10 µM, stronger effect = lower value.
Experiment [14] in a line: inhibitors of fungal efflux pumps CDR1, CDR2, MDR1, pilot screen, validation compound set, multiplex, phenotypic (AID 588506;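 active = efflux inhibition above 0.42, the validation set average plus 4 SD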;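 note: Nile Red retained in cells so higher fluorescence means more efflux inhibition; 0 = negative control wells and 1 = enniatin B 25 µM full block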). The following applies: S. cerevisiae pump-expressing triplex, Nile Red efflux flow cytometry; at 10 µM; stronger effect = higher value; the pumps come from Candida albicans.
For experiment [15], the target named is ATP-binding cassette sub-family B member 6 (Homo sapiens) (UniProt Q9NP58). The experiment is described as follows: ABCB6 transporter inhibitors, pilot screen, K562-ABCB6 cells, flow cytometry, validation set (AID 588550;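 active = inhibition above the screen-wide mean plus 3 SD, about 51%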;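 note: 0% = DMSO wells and 100% = benzethonium chloride 70 µM positive control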). The following applies: K562-ABCB6 porphyrin accumulation, 1 h, at 10 µM, stronger effect = higher value.
Experiment [16] is described as follows: promoters of myeloid differentiation in arrested cells, primary screen, cell-based, GFP/MAC1 double positive, flow cytometry, validation set (AID 588685;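 active = differentiation response of at least 50%, scaled between solvent and reference control, from cells with both markers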;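 note: compound exposure lasts four days before antibody staining and flow analysis; 0% = DMSO wells and 100% = 5 µM fulvestrant positive control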). The following applies: ER-HoxA9 marrow cells, stronger effect = higher value, normalized: vehicle 0, fulvestrant 100.

Chain of Beta-2 adrenergic receptor (Homo sapiens) (P07550 whole entry, looked up): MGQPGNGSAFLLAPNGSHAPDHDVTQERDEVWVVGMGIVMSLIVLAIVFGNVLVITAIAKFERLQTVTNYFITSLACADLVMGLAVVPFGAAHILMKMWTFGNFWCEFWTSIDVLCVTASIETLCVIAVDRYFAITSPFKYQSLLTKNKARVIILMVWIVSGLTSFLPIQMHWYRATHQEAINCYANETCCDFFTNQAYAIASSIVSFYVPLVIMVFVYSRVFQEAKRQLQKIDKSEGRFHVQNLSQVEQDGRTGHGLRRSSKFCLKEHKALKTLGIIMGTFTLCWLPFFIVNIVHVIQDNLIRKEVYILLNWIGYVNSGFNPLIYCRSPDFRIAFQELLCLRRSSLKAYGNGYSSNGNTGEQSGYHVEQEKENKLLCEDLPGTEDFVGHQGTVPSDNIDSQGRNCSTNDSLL
Chain of AP-2 complex subunit beta (Homo sapiens) (P63010 whole entry, looked up, the tested form may be a part, one chain of several): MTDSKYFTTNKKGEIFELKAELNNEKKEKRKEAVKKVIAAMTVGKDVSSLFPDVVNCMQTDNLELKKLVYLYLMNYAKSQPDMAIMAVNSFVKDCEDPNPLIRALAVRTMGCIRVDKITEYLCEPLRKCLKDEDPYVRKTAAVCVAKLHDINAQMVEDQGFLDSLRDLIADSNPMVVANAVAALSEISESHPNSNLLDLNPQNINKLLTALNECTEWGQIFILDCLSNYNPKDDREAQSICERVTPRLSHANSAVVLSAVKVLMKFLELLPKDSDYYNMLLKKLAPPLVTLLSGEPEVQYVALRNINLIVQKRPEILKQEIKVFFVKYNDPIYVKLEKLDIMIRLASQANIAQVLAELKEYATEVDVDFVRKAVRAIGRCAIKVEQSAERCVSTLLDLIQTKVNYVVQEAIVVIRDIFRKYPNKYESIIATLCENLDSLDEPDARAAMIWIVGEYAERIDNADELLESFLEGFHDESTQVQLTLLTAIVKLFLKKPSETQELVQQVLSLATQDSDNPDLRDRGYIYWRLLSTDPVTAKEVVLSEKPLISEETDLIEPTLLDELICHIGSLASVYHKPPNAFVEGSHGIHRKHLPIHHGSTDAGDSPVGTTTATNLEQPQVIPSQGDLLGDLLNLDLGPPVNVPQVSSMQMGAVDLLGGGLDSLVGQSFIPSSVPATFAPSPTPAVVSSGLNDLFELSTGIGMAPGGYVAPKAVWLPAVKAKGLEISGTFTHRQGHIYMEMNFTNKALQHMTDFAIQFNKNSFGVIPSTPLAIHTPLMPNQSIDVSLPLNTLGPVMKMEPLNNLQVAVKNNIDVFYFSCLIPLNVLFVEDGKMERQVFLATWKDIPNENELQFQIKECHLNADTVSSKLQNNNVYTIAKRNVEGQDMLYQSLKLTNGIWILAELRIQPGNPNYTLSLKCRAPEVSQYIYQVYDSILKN
Chain of Beta-adrenergic receptor kinase 1 (Homo sapiens) (P25098 whole entry, looked up): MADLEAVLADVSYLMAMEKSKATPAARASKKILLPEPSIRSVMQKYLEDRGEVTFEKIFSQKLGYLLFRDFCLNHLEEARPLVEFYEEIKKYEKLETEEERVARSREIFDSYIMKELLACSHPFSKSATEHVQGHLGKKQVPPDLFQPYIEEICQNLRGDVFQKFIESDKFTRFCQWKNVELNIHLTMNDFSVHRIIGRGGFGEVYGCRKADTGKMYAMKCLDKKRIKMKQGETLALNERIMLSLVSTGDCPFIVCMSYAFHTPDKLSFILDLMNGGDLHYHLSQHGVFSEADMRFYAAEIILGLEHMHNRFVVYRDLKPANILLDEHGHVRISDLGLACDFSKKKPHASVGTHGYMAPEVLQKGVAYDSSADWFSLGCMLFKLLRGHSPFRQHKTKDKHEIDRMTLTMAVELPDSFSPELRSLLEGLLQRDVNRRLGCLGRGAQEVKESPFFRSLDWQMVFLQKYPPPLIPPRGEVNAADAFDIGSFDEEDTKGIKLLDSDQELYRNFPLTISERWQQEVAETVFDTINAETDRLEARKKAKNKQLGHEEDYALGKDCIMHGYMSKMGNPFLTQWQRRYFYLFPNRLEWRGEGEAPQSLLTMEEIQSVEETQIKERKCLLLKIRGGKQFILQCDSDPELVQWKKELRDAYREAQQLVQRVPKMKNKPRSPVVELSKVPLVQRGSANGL
Chain of ATP-binding cassette sub-family B member 6 (Homo sapiens) (Q9NP58 whole entry, looked up): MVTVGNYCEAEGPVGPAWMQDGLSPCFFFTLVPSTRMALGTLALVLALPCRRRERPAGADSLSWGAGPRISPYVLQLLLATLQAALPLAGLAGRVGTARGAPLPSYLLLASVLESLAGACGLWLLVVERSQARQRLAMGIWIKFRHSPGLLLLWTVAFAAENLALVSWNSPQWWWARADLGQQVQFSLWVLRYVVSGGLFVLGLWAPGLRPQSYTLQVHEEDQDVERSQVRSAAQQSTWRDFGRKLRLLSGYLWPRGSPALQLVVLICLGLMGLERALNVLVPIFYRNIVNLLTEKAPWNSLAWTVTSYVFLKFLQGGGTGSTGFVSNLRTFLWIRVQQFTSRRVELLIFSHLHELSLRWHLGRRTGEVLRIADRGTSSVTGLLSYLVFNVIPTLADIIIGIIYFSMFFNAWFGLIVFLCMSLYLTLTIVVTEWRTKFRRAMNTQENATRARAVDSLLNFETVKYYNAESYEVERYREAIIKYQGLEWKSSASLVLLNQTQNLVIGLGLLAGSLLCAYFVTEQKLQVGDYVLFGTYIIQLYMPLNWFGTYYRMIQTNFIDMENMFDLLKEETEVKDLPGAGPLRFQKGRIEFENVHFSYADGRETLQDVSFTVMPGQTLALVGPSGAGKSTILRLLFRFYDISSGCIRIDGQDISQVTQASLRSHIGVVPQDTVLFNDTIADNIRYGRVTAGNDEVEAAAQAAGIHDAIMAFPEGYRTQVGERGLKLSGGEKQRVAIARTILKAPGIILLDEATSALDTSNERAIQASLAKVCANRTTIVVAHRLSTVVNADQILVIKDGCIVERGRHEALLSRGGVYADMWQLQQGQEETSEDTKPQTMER
Chain of Integrin beta-1 (Homo sapiens) + Integrin alpha-4 (Homo sapiens) (P05556 whole entry, looked up): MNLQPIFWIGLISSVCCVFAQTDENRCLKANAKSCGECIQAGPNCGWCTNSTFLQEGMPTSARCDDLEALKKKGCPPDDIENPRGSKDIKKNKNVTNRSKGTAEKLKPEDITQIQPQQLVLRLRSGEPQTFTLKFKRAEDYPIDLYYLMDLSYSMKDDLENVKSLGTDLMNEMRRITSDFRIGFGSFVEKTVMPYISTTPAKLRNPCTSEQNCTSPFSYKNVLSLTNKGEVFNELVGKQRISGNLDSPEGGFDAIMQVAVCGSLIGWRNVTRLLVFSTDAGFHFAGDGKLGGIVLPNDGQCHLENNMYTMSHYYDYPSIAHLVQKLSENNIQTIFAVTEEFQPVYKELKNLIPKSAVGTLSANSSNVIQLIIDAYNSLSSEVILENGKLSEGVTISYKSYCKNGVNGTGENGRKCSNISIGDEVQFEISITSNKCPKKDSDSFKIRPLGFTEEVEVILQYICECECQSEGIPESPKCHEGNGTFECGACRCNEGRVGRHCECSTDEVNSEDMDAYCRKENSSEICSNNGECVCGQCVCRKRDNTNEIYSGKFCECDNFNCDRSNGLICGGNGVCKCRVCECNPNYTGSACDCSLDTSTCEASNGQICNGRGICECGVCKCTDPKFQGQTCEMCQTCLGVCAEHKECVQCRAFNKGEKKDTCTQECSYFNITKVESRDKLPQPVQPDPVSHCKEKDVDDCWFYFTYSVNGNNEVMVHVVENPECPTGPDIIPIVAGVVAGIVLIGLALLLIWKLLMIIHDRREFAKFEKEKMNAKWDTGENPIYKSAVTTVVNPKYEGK
Chain of Integrin beta-1 (Homo sapiens) + Integrin alpha-4 (Homo sapiens) (P13612 whole entry, looked up): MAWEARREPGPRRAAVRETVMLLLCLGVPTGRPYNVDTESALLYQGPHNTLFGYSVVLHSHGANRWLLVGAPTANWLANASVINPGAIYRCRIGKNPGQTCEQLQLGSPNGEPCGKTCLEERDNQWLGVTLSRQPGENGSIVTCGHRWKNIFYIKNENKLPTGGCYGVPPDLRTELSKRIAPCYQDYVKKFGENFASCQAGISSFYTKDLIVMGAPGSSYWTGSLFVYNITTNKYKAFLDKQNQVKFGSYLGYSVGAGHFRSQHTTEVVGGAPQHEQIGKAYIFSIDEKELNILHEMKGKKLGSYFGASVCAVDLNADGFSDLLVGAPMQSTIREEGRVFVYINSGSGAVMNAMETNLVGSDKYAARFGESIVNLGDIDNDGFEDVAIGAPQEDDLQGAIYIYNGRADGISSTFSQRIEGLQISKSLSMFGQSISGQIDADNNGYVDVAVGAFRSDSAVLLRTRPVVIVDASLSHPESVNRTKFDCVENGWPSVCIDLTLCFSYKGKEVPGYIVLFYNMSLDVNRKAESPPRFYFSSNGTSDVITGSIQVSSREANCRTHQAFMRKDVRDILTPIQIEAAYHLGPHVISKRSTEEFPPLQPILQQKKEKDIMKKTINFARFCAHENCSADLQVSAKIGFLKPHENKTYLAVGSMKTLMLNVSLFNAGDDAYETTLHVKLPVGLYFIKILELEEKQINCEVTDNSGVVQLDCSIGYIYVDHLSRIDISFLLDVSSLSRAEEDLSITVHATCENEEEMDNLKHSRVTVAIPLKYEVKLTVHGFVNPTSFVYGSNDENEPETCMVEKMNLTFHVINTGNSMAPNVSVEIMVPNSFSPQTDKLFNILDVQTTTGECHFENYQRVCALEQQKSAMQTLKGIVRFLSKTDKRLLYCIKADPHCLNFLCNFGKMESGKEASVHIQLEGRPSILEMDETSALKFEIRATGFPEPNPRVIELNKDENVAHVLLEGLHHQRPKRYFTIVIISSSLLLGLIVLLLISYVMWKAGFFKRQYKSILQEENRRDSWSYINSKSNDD

With `OCCC1CN(Cc2nc(-c3ccccc3)cs2)CCN1Cc1ccc(F)cc1` (stereo not given), the percent of DMSO control GFP in experiment [1] was 106% (inactive). For the same compound, the GFP response vs DMSO was 98.7% (inactive) in experiment [2] and 100% (inactive) in experiment [4]. For the same compound, the percent response of DMSO control in experiment [3] is 115% (inactive). In addition, in experiment [5], the GFP response, % of DMSO is 104% (inactive). In experiment [6], this compound yielded a double positive events of 68.6%. In addition, the vesicle binding response in experiment [6] is 312% (inactive). Further, the results for the inhibition in [7], in experiment [11] and in experiment [15] were -6.45% (inactive), -6.97% (inactive) and 9% (inactive), respectively. The superoxide response (% of plate) in [8] is 103% (inactive). In addition, in experiment [9], the aptamer binding inhibition is 0% (inactive). In addition, the response in experiment [10] was 2.61% (inactive); in experiment [12], -2.6% (inactive). The binding (% of control) in experiment [13] was 100% (inactive). In experiment [14], the efflux inhibition (fraction of control) was 0.31 (inactive). Further, the differentiation response in [16] was -6.03% (inactive).

On to `COc1ccc(N2CCN(C(=S)NCc3ccccc3)CC2)cc1`, for which the percent of DMSO control GFP in experiment [1] is 91.7% (inactive). Besides, the results for the GFP response vs DMSO in experiment [2] and in [4] were 133% (inactive) and 81.4% (inactive), respectively. Also, the percent response of DMSO control in [3] was 101% (inactive). In addition, in experiment [5], the GFP response, % of DMSO was 88.2% (inactive). Besides, the double positive events in experiment [6] is 65.5%. In [6], the vesicle binding response was 171% (inactive). Besides, the inhibition in experiment [7] is 0.64% (inactive); in experiment [11], 30.1% (inactive); in experiment [15], 0% (inactive). Moreover, the superoxide response (% of plate) in [8] was 82.1% (inactive). Moreover, the aptamer binding inhibition in [9] was 2% (inactive). For the same compound, the response in [10] was -3.32% (inactive); in experiment [12], -3.6% (inactive). Further, the binding (% of control) in [13] was 108% (inactive). In addition, the efflux inhibition (fraction of control) in experiment [14] was 0.16 (inactive). In addition, in experiment [16], the differentiation response is 4.09% (inactive).

For the compound `CC(C)(Sc1cc(C(C)(C)C)c(O)c(C(C)(C)C)c1)Sc1cc(C(C)(C)C)c(O)c(C(C)(C)C)c1`, the percent of DMSO control GFP in [1] was 101% (inactive). Moreover, the GFP response vs DMSO is 105% (inactive) in experiment [2] and 101% (inactive) in experiment [4]. For the same compound, in [3], the percent response of DMSO control is 107% (inactive). In addition, the GFP response, % of DMSO in experiment [5] was 106% (inactive). The double positive events in experiment [6] is 60.1%. Also, the vesicle binding response in [6] is 170% (inactive). Also, the inhibition in [7] was -2.43% (inactive); in experiment [11], 10.6% (inactive); in experiment [15], 21% (inactive). Further, the superoxide response (% of plate) in [8] is 90.1% (inactive). The aptamer binding inhibition in experiment [9] is -5% (inactive). Also, the response in [10] was 1.22% (inactive); in experiment [12], -3.38% (inactive). In experiment [13], the binding (% of control) was 102% (inactive). For the same compound, the efflux inhibition (fraction of control) in [14] was -0.03 (inactive). Further, the differentiation response in [16] is -17.7% (inactive).

For `CC(=O)Nc1ccc2[nH]c(C)c(CC=C(Cl)Cl)c(=O)c2c1`, in [1], the percent of DMSO control GFP is 105% (inactive). Also, the GFP response vs DMSO was 113% (inactive) in [2] and 87.3% (inactive) in [4]. Moreover, the percent response of DMSO control in experiment [3] was 93.9% (inactive). Further, the GFP response, % of DMSO in [5] was 94.8% (inactive). In addition, the double positive events in experiment [6] turned out to be 61.1%. Also, in [6], the vesicle binding response was 146% (inactive). Further, the results for the inhibition in experiment [7], in [11] and in experiment [15] were 12.6% (inactive), -17.8% (inactive) and 11% (inactive), respectively. Moreover, the superoxide response (% of plate) in experiment [8] was 110% (inactive). In addition, the aptamer binding inhibition in experiment [9] was 4% (inactive). The response in experiment [10] is 5.01% (inactive); in experiment [12], 0.46% (inactive). For the same compound, the binding (% of control) in experiment [13] was 97.9% (inactive). Also, the efflux inhibition (fraction of control) in experiment [14] was 0.14 (inactive). Also, the differentiation response in experiment [16] was -5.68% (inactive).

Consider `O=C(Cc1cccc2ccccc12)N1CC[C@@]2(O)CCCC[C@H]2C1`, for which the percent of DMSO control GFP in experiment [1] is 92% (inactive). Also, the GFP response vs DMSO in experiment [2] was 138% (inactive); in experiment [4], 85.3% (inactive). The percent response of DMSO control in experiment [3] was 104% (inactive). Besides, the GFP response, % of DMSO in experiment [5] was 85% (inactive). For the same compound, in experiment [6], the double positive events turned out to be 62%. The vesicle binding response in [6] was 252% (inactive). The inhibition in experiment [7] was 10.3% (inactive); in experiment [11] it was -11.6% (inactive); in experiment [15], 10% (inactive). Also, the superoxide response (% of plate) in experiment [8] is 110% (inactive). Besides, the aptamer binding inhibition in experiment [9] was 11% (inactive). The response in experiment [10] is 0.11% (inactive); in [12], 2.02% (inactive). The binding (% of control) in [13] was 105% (inactive). For the same compound, the efflux inhibition (fraction of control) in experiment [14] is -0.24 (inactive). The differentiation response in experiment [16] was -2.46% (inactive).

The inhibition is the drop in the measured response relative to a control, in per cent.
